Assay outcomes (PubChem)
M1 antag: blocks the rat M1 muscarinic receptor response to acetylcholine; P08482; B-score at 10 µM; AID 628; CHO-M1 cells, Fluo-4 calcium, ACh EC80 antagonist mode; stronger effect = lower value; 64,000 tested, 3.4% active;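 active means calcium fluorescence response, raw or row-and-column corrected B-score, differing from the plate sample mean either way at a set confidence level, mostly lower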
Target sequence (P08482 whole entry, looked up): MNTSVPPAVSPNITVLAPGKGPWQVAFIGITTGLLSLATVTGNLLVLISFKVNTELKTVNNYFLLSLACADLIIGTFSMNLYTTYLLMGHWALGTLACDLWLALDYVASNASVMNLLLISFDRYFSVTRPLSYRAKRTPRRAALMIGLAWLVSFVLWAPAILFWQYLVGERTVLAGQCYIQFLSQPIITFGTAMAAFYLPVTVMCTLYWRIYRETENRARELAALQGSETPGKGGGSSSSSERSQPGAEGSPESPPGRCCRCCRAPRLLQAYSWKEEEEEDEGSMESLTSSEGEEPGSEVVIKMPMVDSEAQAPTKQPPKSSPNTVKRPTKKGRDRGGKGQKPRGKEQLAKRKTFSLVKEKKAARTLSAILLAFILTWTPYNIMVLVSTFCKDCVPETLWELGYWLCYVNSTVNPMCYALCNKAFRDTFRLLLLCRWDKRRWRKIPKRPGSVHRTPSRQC
FXIIa mix inh: factor XIIa (human) inhibition, mixture screen; P00748; purified FXIIa, fluorogenic substrate, pooled mixtures; inhibition, % at 5 µM; 62,000 tested, 0.2% active; AID 684;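 further: 0% = enzyme without compound and 100% = no enzyme blank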
HER2 expr 66K: lowers expression of human Her2 kinase; P04626; SKBR-3 HER2 protein level, AlphaScreen, 18-24 h; stronger effect = lower value; HER2 level % of control, % at 10 µM; 65,000 tested, 0.69% active; AID 645;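 active means HER2 level under 5% of the carrier-only control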;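 further: 100% = DMSO carrier and 0% = 500 nM PU-H71 HSP90 inhibitor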
M1 ag: agonists of M1 muscarinic receptor. AID 626. 64,000 tested, 3% active. B-score at 10 µM. CHO-M1 cells, Fluo-4 calcium fluorescence, agonist mode; stronger effect = higher value;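 active means fluorescence rise, raw or as B-score row- and column-corrected plate score, outside the 99.7% band of its plate's samples, either direction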
FXIa mix inh: inhibitors of human coagulation factor XIa, pooled mixtures; AID 680; purified FXIa, fluorogenic substrate; P03951; 62,000 tested, 0.19% active; inhibition, % at 5 µM;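 further: each value is inhibition by a whole ten-compound pool holding the compound; 0% = enzyme with no mixture and 100% = wells lacking enzyme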
JNK3 inh: JNK3 (human) kinase inhibition | 60,000 tested, 0.61% active | purified JNK3 kinase activity, HTS | P53779 | inhibition, % at 8 µM; in the data active means inhibition above about 17%;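 further: 0% = DMSO and 100% = reference inhibitor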
M1 antag confirm: M1 muscarinic receptor (rat) antagonism, confirmed; shares compounds with M1 antag; CHO-M1 cells, Fluo-4 calcium, ACh EC80 antagonism; stronger effect = lower value; calcium response (max-min fluorescence) at 10 µM; 1,700 tested, 43% active;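 active means calcium response below the same-plate mean of wells given acetylcholine alone at its 80%-effect dose, minus 3 SD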;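 further: raw fluorescence intensity difference in arbitrary instrument units and not normalized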
mGluR4 antag: acts on human mGluR4 in M1 antagonist selectivity test; CHO-mGluR4 calcium flux, Fluo-4 fluorescence, glutamate EC80; stronger effect = lower value; fluorescence response (max-min) at 10 µM; shares compounds with M1 antag; AID 678; 1,700 tested, 0.9% active;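 active means fluorescence response below the plate's average for near-maximal glutamate wells, less 3 SD of those wells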;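 further: raw unnormalized fluorescence span taken in the window right after glutamate addition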
Starred values were filed as active, the others as inactive; x = not tested or not shown. A selection: hits, their analogues and other compounds. The true share with any hit is near 6.9%. Unless noted, no stated cut-off is given here; in the data, active means inhibition above about 20% (passing the limit was not always enough); inactive means the rest.

SMILES	M1 antag	FXIIa mix inh	HER2 expr 66K	M1 ag	FXIa mix inh	JNK3 inh	M1 antag confirm	mGluR4 antag
Cc1ncsc1CCSc1nc2ccccc2c(=O)n1C	-0.19	x	x	1.71	x	9.3	x	x
N#Cc1cc2c(nc1SCc1ccncc1)CCC2	-1.25	5.6	79.0	-1.1	-7.8	2.5	x	x
Cc1cccn2c(=O)c(C=NCc3ccco3)c(Nc3ccc(Cl)cc3)nc12	0.337	-9.7	85.7	0.33	3.2	4.2	x	x
CCn1c(SCC(=O)Nc2c(C)n(C)n(-c3ccccc3)c2=O)nnc1-c1cccc(C)c1	-1.94*	-0.8	99.8	2.52	4.7	5.1	575	196
O=C(Nc1ccc2c(c1)OCO2)c1noc2c1CCCCC2	-4.04*	-2.1	92.2	0.0571	-7.5	-1.2	387*	232
O=C(CNS(=O)(=O)c1cccs1)N1CCc2ccccc2C1	0.029	6.9	86.8	0.604	6.0	-5.6	x	x
O=c1c(C(c2nnnn2C2CCCCC2)N2CCCCC2)coc2ccc(Cl)cc12 (stereo not given)	-0.173	7.2	28.4	0.424	2.6	-4.5	x	x
O=C(Nc1ccc2c(c1)OC1(CCCC1)O2)C1CC1	-0.818	4.1	96.4	-0.251	7.8	12.6	x	x
CCC1(C)Cc2ccccc2-c2nc3n(c(=O)c21)CCCCC3 (stereo not given)	-3.99*	-15.6	76.2	-1.37	1.2	x	420*	215
CC(=O)Nc1nc(-c2cccs2)cs1	0.299	-17.7	83.4	0.369	-8.9	-3.1	x	x
CCOC(=O)c1c(-c2cccs2)csc1NC(=O)c1ccncc1	-0.172	x	137.6	0.328	x	-1.7	x	x
Cc1ccc2nsnc2c1S(=O)(=O)N1CCN(Cc2ccc3c(c2)OCO3)CC1	-0.3	6.6	42.8	0.232	4.3	-0.8	x	x
CCOC(=O)c1cnc(-n2nc(C)cc2C)nc1NCc1ccccc1	-4.29*	6.7	223.4	1.2	4.9	1.5	405*	196
C=CCn1c(SCC(=O)NCC(=O)OCC)nnc1-c1cccc(OC)c1	-1.65	12.4	120.4	0.536	-30.4	4.5	x	x
COc1ccc(C2CCCN2C(=O)Nc2cccc(C(C)=O)c2)cc1OC (stereo not given)	-2.5*	-1.6	58.0	-0.108	-3.8	2.4	620	249
CCCn1c(N)c(C(=O)CSc2nnc(-c3ccco3)n2Cc2ccccc2)c(=O)[nH]c1=O	-0.0552	0.5	77.6	-0.312	4.8	0.3	x	x
CCOC(=O)Cc1nnc2c(Nc3ccc(C)cc3)nc3nonc3n12	-0.455	10.5	90.3	0.472	7.5	-6.3	x	x
N#Cc1cccc(NC(=O)NCCc2c[nH]c3ccccc23)c1	-0.0143	-14.0	91.4	-0.569	8.3	-1.7	x	x
COc1ccc(-c2oc(/N=C/N3CCOCC3)c(C#N)c2-c2ccc(OC)cc2)cc1	0.63	13.0	103.0	0.573	4.9	x	x	x
CCCCNCCCOc1cccc(Cl)c1	-4.62*	7.6	94.5	-2.82*	6.5	0.9	483	219
CC1CN(Cc2nc3c(c(=O)n(C)c(=O)n3C)n2Cc2ccc(Cl)cc2)CC(C)O1 (stereo not given)	-0.604	-13.6	107.2	-0.395	2.8	-6.2	x	x
Cc1cc(C(=O)NCc2ccccc2Br)no1	0.00418	12.8	108.6	-0.0016	3.0	-0.3	x	x
C=CCn1c(=O)c2ccccc2n2c(SCc3nnc(-c4ccccc4Br)o3)nnc12	-0.14	0.2	83.5	0.145	6.6	5.2	x	x
COc1ccc(S(=O)(=O)N2Cc3ccccc3CC2C(=O)O)cc1OC (stereo not given)	-0.806	1.6	77.0	-0.448	-8.6	-3.5	x	x
Clc1ccc(OCCn2ccnc2)c(Cl)c1	-2.99*	4.9	98.5	-1.69	4.7	3.7	408*	211
SMILES	M1 antag	FXIIa mix inh	HER2 expr 66K	M1 ag	FXIa mix inh	JNK3 inh	M1 antag confirm	mGluR4 antag
CC1(C)CC(N2CCC(=O)N(C3CC(C)(C)NC(C)(C)C3)C2)CC(C)(C)N1	-3.18*	14.7	97.7	-0.0949	6.1	4.1	547	199
Cc1cccc(C(=O)OCc2cc3ccccc3[nH]c2=O)c1	0.461	5.1	115.3	-0.124	4.2	13.3	x	x
Cn1c(N2CCN(c3ccccn3)CC2)nc2c1c(=O)n(Cc1ccc(Cl)cc1)c(=O)n2C	-2.17*	x	93.0	0.707	x	5.3	619	250
COCCCn1c(=N)c(C(=O)NCc2ccc3c(c2)OCO3)cc2c(=O)n3cccc(C)c3nc21	-7.13*	5.2	76.3	0.607	1.4	1.6	90.3*	204
CC(NC(=O)CSc1ncnc2nc[nH]c12)c1ccccc1 (stereo not given)	-3.84*	-17.1	116.4	0.392	11.5	x	667	259
CCOC(=O)N1CCN(C(=O)c2ccc3c(c2)ncn3C2CCCC2)CC1	-2.28*	3.1	126.8	1.55	8.2	-5.7	438	211
Cc1cc2nc(C)n(CCCNC(=O)Nc3ccc(C#N)cc3)c2cc1C	-10.2*	7.5	76.9	-0.786	3.7	6.1	135*	210
CC(=O)N1CCc2cc(S(=O)(=O)NCCN3CCC(C)CC3)ccc21	0.18	2.2	86.1	-0.3	-0.2	x	x	x
CCOc1cc2[nH]c(=O)n(CC3CCC(C(=O)NC4CCCCC4)CC3)c(=O)c2cc1OCC (stereo not given)	0.344	5.3	106.8	-0.983	13.0	10.2	x	x
O=C(NCCN1CCCC1)c1ccc2c(c1)N(Cc1ccc(F)cc1)C(=O)c1ccccc1S2=O (stereo not given)	-1.06*	6.3	64.8	0.0128	8.0	-0.8	505	244
COc1ccc[nH]c1=O	-1.02	x	81.5	-0.0778	x	-3.0	x	x
OC(C#CCN1CCCC1)c1ccccc1 (stereo not given)	-3.04*	-13.6	81.6	0.0507	4.3	-2.6	462	199
CCOc1ccc(-c2nnc3ccc(SCc4ccc(C(=O)OC)o4)nn23)cc1	-3.99*	-13.4	67.7	0.0458	4.1	-3.0	520*	227
C=C(C)C(C)(C#CCN1CCCC1)OC(C)=O (stereo not given)	-1.51*	0.2	81.0	-1.25	4.3	-3.3	526*	182
CCCCn1nnnc1NCc1ccc(N2CCCC2)cc1	-3.75*	3.6	x	-0.817	-22.0	-6.3	544	240
CCOCCCn1c(=N)c(C(=O)NCc2ccc3c(c2)OCO3)cc2c(=O)n3cccc(C)c3nc21	-10.5*	-12.7	61.8	0.407	0.1	-2.4	90.5*	202
